# Measured values taken from PubChem BioAssay (NCI).
# Compounds without any hit were thinned out: in the full panel of roughly 79,000, 15% have a hit. Unmarked numbers belong to inactive results. Activity calls are given as the source filed them. Rule as the data show it: active = growth inhibition above about 70%; inactive = the rest.
# Experiments:
# [1] = NCI Yeast Anticancer Drug Screen. Data for the rad50 strain (AID 155);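 also: 0% = growth of vehicle-only cultures of the same strain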; conditions: S. cerevisiae rad50 strain growth inhibition; at 50.0 µM; stronger effect = higher value
# How it was run: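 Readout: growth inhibition relative to vehicle-treated cultures. Compound exposure was carried out in a genetically defined yeast strain deficient in DNA damage repair.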
# [2] = NCI Yeast Anticancer Drug Screen. Data for the mec2-1 strain (AID 157); conditions: S. cerevisiae mec2-1 strain, at 50.0 µM, stronger effect = higher value
# How it was run: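 Test agents were screened against the mec2-1 yeast strain, with defined DNA repair or cell cycle alteration. Growth was scored as inhibition against vehicle-only controls.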
# [3] = NCI Yeast Anticancer Drug Screen. Data for the sgs1 mgt1 strain (AID 161);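 also: 0% = growth of cultures given vehicle only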; conditions: S. cerevisiae sgs1 mgt1 strain, at 50.0 µM, stronger effect = higher value
# How it was run: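 Test agents were incubated with a DNA-repair-mutant yeast strain. Growth was then read and compared against vehicle-treated controls.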
# [4] = NCI Yeast Anticancer Drug Screen. Data for the cln2 rad14 strain (AID 165);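 also: 0% = growth equal to vehicle treated cultures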; conditions: S. cerevisiae cln2 rad14 strain, at 50.0 µM, stronger effect = higher value
# How it was run: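 Growth of compound-exposed yeast (cln2 rad14 genotype) measured and expressed as inhibition relative to vehicle.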
# [5] = NCI Yeast Anticancer Drug Screen. Data for the bub3 strain (AID 167); conditions: S. cerevisiae bub3 mutant strain, at 50.0 µM, stronger effect = higher value
# How it was run: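 Readout: yeast growth inhibition, expressed relative to vehicle-only wells. The test organism is a mutant strain from a panel with lesions in DNA repair or checkpoint genes.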
# [6] = NCI Yeast Anticancer Drug Screen. Data for the mlh1 rad18 strain (AID 175); conditions: S. cerevisiae mlh1 rad18 strain growth inhibition; at 50.0 µM; stronger effect = higher value
# How it was run: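 In this whole-cell yeast screen, a strain with altered DNA damage repair is challenged with compound, and its growth is measured against matched vehicle-treated controls.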
SMILES,growth inhibition [1],growth inhibition [2],growth inhibition [3],growth inhibition [4],growth inhibition [5],growth inhibition [6]
N#Cc1c(-c2ccccc2)cc(-c2ccc(N)cc2)[nH]c1=O,26.5%,3.65%,13.2%,33.4%,11.6%,20.3%
O=c1nc(N2CCSCC2)ccn1C1OC(CO)C(O)C1O (configuration not stated),-6.5%,-6.7%,-8.45%,-5.75%,-3.5%,-2.25%
Cc1cc(C)n(-c2nc(C)c(CCO)c(=O)[nH]2)n1,-6.45%,-14.6%,-6.4%,15.7%,-41.4%,-9.1%
Cc1ccc(S(=O)(=O)O)c2c([N+](=O)[O-])cccc12,-8.85%,6.75%,-11.1%,-32.4%,-9.85%,-22.6%
N#CCCCCN1CCCCC1,-4.85%,-20.9%,-9.95%,9.8%,-14.6%,13.6%
CC(C)NC(=O)OCc1c(COC(=O)NC(C)C)c2cccn2c2c1cnn2-c1ccccc1,-0.9%,0.6%,-11.2%,-3.7%,0.15%,18.3%
CC(C)CCOCC(O)CNCCN (configuration not stated),12.6%,2.5%,-14.7%,5.1%,-1%,12.3%
Cc1ccc(SCC(CF)OC(C)n2cnc3c(=O)[nH]c(N)nc32)cc1 (configuration not stated),9.8%,6.1%,-27.4%,23.4%,7.55%,-46.5%
Cc1cccn(C)c1=O,-5%,1.9%,2.15%,2.15%,0.4%,3.05%
Cc1cccc(C(=O)O)c1-c1c(C)cccc1C(=O)O,13.3%,-5.95%,-6.8%,3.05%,0.8%,12.9%
COc1ccc2c(c1)C(=O)C1CCC(=O)N1C2c1ccc2c(c1)OCO2 (configuration not stated),-9.65%,18.3%,10.2%,5.9%,47.1%,-0.3%
Cc1cc(NC(=O)NC(=O)c2ccccc2NC(=O)CN)ccc1Oc1ncc(Br)cn1,6%,-13.8%,40.3%,11.4%,15.1%,-43.5%
CCCCCCCCCCCCCCCCN1C(=O)c2ccccc2S1(=O)=O,-14.7%,-15.8%,-10.5%,32.5%,-2.2%,5.1%
Cn1ccnc1CCc1ccc(F)cc1F,-37.2%,-20.8%,-2.75%,-0.15%,-2.2%,-22.2%
COC(=O)c1cc(=O)c2scc(C)[n+]2[nH]1,-5.4%,-10.8%,18.9%,9.55%,-3.05%,-5.3%
NC(=O)N=Nc1ccc(Br)cc1,9.8%,7.05%,-7.85%,-11.7%,-3.55%,18.3%
Cc1cc(C2(c3cc(C)c(O)c4ncccc34)OC(=O)c3ccccc32)c2cccnc2c1O,84.6% (active),85.5% (active),50.6%,44%,66%,87.5% (active)
CN(C)CCCN1C=CC(=C2C(=O)c3ccccc3C2=O)C=C1,3.1%,20.8%,10.3%,34.9%,8.5%,-0.95%
CC(CC(=O)O)(CC(=O)O)c1ccccc1,19.6%,-35.5%,-11.2%,-7.3%,-7.05%,-35.1%

SMILES,growth inhibition [1],growth inhibition [2],growth inhibition [3],growth inhibition [4],growth inhibition [5],growth inhibition [6]
c1ccc2c(c1)CCc1cc3cc4c(nc3nc1-2)-c1ccccc1CC4,-14.4%,-15.8%,-14.1%,-9.4%,-1.75%,-15.2%
CCCCCCn1c(=O)cc2n(c1=O)CCC2,30%,11.3%,22.1%,11.1%,3.5%,-3.4%
CCC1(CN(C)C)CC/C(=C\c2ccc(OC)cc2)C1=O (configuration not stated),8.8%,4.1%,-9.2%,-6.1%,-5.8%,27.3%
O=S(=O)(Cl)c1ccc(I)cc1,-5.2%,-21.2%,-12.3%,22.4%,-2.2%,-20.6%
CC(C)CCCC(C)C1CCC2C3CC=C4CC(OC(=O)C56C=CC(=O)C5C5C=CC6CC5)CCC4(C)C3CCC12C (configuration not stated),11.4%,21.6%,-1.2%,2.25%,1.65%,20.9%
CC(C)=NNC(=O)c1ccc([N+](=O)[O-])cc1,9.35%,0.95%,2.1%,5.1%,3.65%,10.4%
CCN(CC)/[N+]([O-])=N/OCC(C)O (configuration not stated),18.4%,-3.45%,-3.85%,8.35%,0.55%,-12.5%
CCc1c[nH]c(C=O)c1CC,6.35%,-14.1%,-12.5%,11.4%,-10.8%,18.6%
COc1ccc(C=C2C(=O)OC(C)(C)OC2=O)cc1OC,-6.7%,-8.85%,-8.5%,30%,-23.8%,-4.85%
C=CCC1(C(=O)OC)CCC/C(=N\O)C1 (configuration not stated),7.5%,-17.8%,-19.4%,4.1%,-26.9%,-3.45%
COC(=O)C[C@@]1(C(=O)OC)[C@@H](C(=O)OC)C(C(=O)OC)=NN1C,-5.35%,-18.4%,0.85%,-49%,18.1%,-4.45%
C=CCOc1ccc(Cl)cc1Br,-1.8%,-4.6%,-2.65%,-46.6%,-3.35%,-7.8%
CCN(CC)c1ccc(/C=C2\SC(=S)NC2=O)cc1,2.95%,4.65%,27.6%,9.95%,9.35%,7.75%
O=C(Nc1cc(C(F)(F)F)ccc1Cl)c1ccc(Cl)cc1Cl,8.2%,11.2%,1.7%,-0.75%,9.9%,13.7%
O=C(CCN1CCCCC1)Nc1ccc2sc3ccccc3c(=O)c2n1,51.9%,-19.7%,-0.6%,9.1%,11.1%,10.7%
Cc1cc[n+](Cc2ccccc2Cl)c(C)c1,19%,2.25%,14%,-4.15%,2.05%,4.9%
CCN(CC)CCCNc1cc(OC)c(Cl)c2cccnc12,22.2%,9.1%,38%,35.9%,-19.8%,28.7%
O=C(c1ccc(Cl)cc1)N(C(=S)N1CCN(c2ccccc2)CC1)c1ccccc1,-11.5%,-25.9%,-12.1%,-6.3%,-13.8%,-15.1%
